dFosB act-1 = activators of delta FosB homodimer, primary screen, biochemical, fluorescence polarization, TAMRA-CDK5 oligo, single point; Protein FosB (Mus musculus), P13346; purified delta FosB; percent of positive-control signal above neutral wells; activation, % at 25 µM; 0.99% of 340,000 active;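 active = mean activation above about 17%, with every replicate also reaching it, limit read from the data, passing the limit was not always enough; inconclusive = only one of the two conditions met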
Target sequence (P13346 whole entry, looked up): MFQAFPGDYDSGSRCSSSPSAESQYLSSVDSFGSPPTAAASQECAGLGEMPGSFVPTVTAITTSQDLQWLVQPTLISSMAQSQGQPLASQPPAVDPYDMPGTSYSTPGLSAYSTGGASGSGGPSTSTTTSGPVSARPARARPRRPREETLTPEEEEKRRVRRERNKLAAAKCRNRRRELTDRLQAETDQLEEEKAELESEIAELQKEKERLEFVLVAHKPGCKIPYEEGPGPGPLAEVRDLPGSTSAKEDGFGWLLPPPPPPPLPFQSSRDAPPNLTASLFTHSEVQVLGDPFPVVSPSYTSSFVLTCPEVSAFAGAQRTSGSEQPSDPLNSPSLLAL
EBNA-1 inh = EBNA-1 DNA-binding inhibitors, primary screen, biochemical, fluorescence polarization | AID 1950, 2009 | inhibition, % at 14.8 µM | 0.34% of 300,000 active; in the data active = inhibition above about 28%
NALP1 yeast inh = NALP1 inflammasome inhibitors in reconstituted yeast, colorimetric, S. cerevisiae, triplicate retest | S. cerevisiae NALP1/ASC/caspase-1 growth, X-gal OD620, 72 h | inhibition, % at 10 µM | 0.61% of 280,000 active | AID 2071, 2009; in the data active = inhibition mostly above about 24%, no sharp cut-off; inactive = mostly below about 32%
ZTA counter = ZTA (EBV) inhibition in EBNA-1 counter-screen; P03206; ZTA-DNA binding, fluorescence polarization; inhibition, % at 11 µM; 0.15% of 320,000 active; AID 2234; in the data active = inhibition above about 33%
Target sequence (P03206 whole entry, looked up): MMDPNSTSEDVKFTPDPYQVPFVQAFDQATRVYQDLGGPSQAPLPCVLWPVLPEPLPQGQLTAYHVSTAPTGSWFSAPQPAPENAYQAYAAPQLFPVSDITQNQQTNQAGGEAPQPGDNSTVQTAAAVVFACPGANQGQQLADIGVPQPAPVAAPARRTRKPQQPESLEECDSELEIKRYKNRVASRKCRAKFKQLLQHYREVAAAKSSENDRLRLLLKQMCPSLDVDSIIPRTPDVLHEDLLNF
PolyA inhibitor = polyadenylation inhibitors in yeast reporter cells, primary screen, luminescence, S. cerevisiae. activity score, % at 12 µM. AID 1875, 2009. 0.02% of 300,000 active. S. cerevisiae SKY197-pL101 polyadenylation reporter, beta-gal luminescence; efflux-impaired pdr1/pdr3 knockout yeast; score 100 = 6 SD above DMSO;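 active = lowest replicate activity score at least 50, where 100 means six control SD above control mean; inconclusive = lowest score under 50 but half or more replicates reach 50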;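 also: yeast exposed to compound for 9 h at 30 °C; higher score means more reporter readthrough which indicates perturbed polyadenylation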
NLRP3 yeast inh = NALP3 inflammasome inhibitors in reconstituted yeast, primary screen, luminescence, uHTS | Yeast reconstituted NLRP3/ASC/caspase-1, beta-gal luminescence, 24 h | inhibition, % at 10 µM | 0.39% of 330,000 active | AID 2825, 2010;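 active = inhibition of 50% or more; inactive = inhibition below 50%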;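 also: plate controls were induced DMSO wells for no effect and uninduced yeast grown without galactose for full effect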
dFosB act-2 = activators of mouse delta FosB DNA binding, confirmation, biochemical, fluorescence polarization, TAMRA-CDK5 oligo, cherry-picked samples; shares compounds with dFosB act-1; purified delta FosB; normalised: neutral wells 0, positive control 100; activation, % at 24.9 µM; 2,400 tested, under 10 active;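 active = highest replicate activation at or above 34% and every replicate reaching that threshold; inconclusive = meets only one of the two criteria; inactive = meets neither criterion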;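 also: higher polarization means more probe DNA bound by delta FosB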
* = called active by the depositor; ? = inconclusive; nt = not tested or not shown; ! = a repeat was not active. Hits are enriched below; roughly 2.2% of the tested compounds scored in any of these assays.

SMILES	dFosB act-1	EBNA-1 inh	NALP1 yeast inh	ZTA counter	PolyA inhibitor	NLRP3 yeast inh	dFosB act-2
CC(=O)Nc1ccc(-c2cc(-c3ccc(NC(C)=O)cc3)nc(-c3ccc(NC(C)=O)cc3)n2)cc1	54*	-3	26	15	27	-11	0
COc1ccc(NC(=O)COC(=O)c2ccc(-n3cnnn3)cc2)cc1Cl	35*	10	nt	13	3	10	-15
CCCSc1nc(C)c2cc(C)cc(C)c2n1	-8	-7	20	-6	7	6	nt
O=c1[nH]c(-c2ccc(F)cc2)nc2c1sc(=S)n2-c1ccccc1	24*	11	26	-20	10	5	3
CCCCC(=O)OCc1c(-c2cccc(OC)c2)ncc2ccccc12	-3	nt	nt	-18	nt	-32	nt
C=CCOc1ccc(CN(C)CC(O)COc2cccc3ccccc23)cc1 (configuration not stated)	19*	1	24	0	-10	8	2
O=C(CSc1nc(=O)n2ccccc2n1)N1CCN(c2ccccc2)CC1	-2	-14	nt	1	9	6	nt
COc1ccc(-c2[nH]ncc2/C=N/NC(=O)c2ccncc2)c(OC)c1	19*	1	-6	0	-16	-3	0
Cc1ccc2c(=O)cc(C(=O)NCCc3ccc(S(N)(=O)=O)cc3)oc2c1	-3	-9	19	-11	34	2	nt
Cc1cc(C)c(NC(=O)CS(=O)CC(=O)Nc2ccc(F)cc2F)c(C)c1 (configuration not stated)	23*	1	nt	4	29	-12	1
COc1ccc(NC(=O)CCc2nnc3ccc(NCc4ccco4)nn23)cc1OC	-9	-4	-4	28	8	14	nt
COC(=O)Cc1c(C)c2ccc(OC3CCCCC3=O)cc2oc1=O (configuration not stated)	-2	nt	4	nt	-7	9	nt
CN(C)CCC(=O)c1ccc2c(c1)OCO2	-1	-5	17	6	4	-1	nt
NC(=O)Cn1cc(/C=N/NC(=O)c2ccc(Cn3cc(Cl)cn3)o2)c(-c2ccccc2)n1	36*	nt	0	nt	nt	19	6
CCN(CC)S(=O)(=O)c1ccc(O)c(NC(=O)COc2ccc(S(=O)(=O)N3CCOCC3)cc2)c1	-9	nt	nt	nt	nt	nt	nt
CCN1CCN(c2cc(N3CCc4ccccc4C3)c(F)cc2[N+](=O)[O-])CC1	19*	-8	35	2	-9	24	0
CCCCCOc1ccc(C2C(C(=O)c3ccc(C)o3)=C(O)C(=O)N2c2cc(C)on2)cc1 (configuration not stated)	-2	12	5	23	-25	33	nt
CC(C)C(=O)Nc1ccc2nn(-c3ccccc3)nc2c1	-11	2	15	-9	-6	30	nt
Cc1ccc(NC(=O)Cn2nnc(C(=O)NCc3ccc(Cl)cc3)c2N)cc1F	77*	-2	-1	-8	9	4	1
CSc1cccc(NC(=O)c2nnn(CC(=O)Nc3cc(C)cc(C)c3)c2N)c1	64*	10	12	15	9	14	0
CCOc1ccc2nc(NC(=O)c3ccc(S(=O)(=O)N4CCOCC4)cc3)sc2c1	6	10	18	12	-1	-17	nt
COc1ccc2c(c1)cc(C(=O)N[C@@H](CCSC)C(=O)N1CCC[C@H]1C(=O)O)n2C	-17	-6	10	0	11	9	nt
COc1ccc(Cl)cc1NC(=O)c1[nH]c(C)c(C(C)=O)c1C	36*	-6	8	1	-2	13	4
Cc1cc(C)c2oc(C(=O)Nc3ccc(S(=O)(=O)N4CCC(C)CC4)cc3)cc(=O)c2c1	23*	2	37	6	1	8	1
CCC(C(=O)Nc1ccccn1)c1ccccc1 (configuration not stated)	1	-8	nt	2	1	19	nt
SMILES	dFosB act-1	EBNA-1 inh	NALP1 yeast inh	ZTA counter	PolyA inhibitor	NLRP3 yeast inh	dFosB act-2
COc1ccc(OCC(=O)N2CCN(C(=O)c3ccc(F)cc3)CC2)cc1	0	3	15	0	-7	1	nt
O=C(CSc1nnc(CNC(=O)c2c(F)cccc2Cl)o1)NCc1ccccc1	-3	-7	8	-10	16	12	nt
N#Cc1nc(-c2ccccc2F)oc1NCCc1ccccc1	-1	7	10	-4	13	31	nt
Cc1ccc(NC(=O)Cn2nnc(-c3ccccc3NC(=O)c3cccs3)n2)cc1	48*	-6	-5	15	-7	9	6
COc1ccc(CC(=O)NCc2ccc(F)cc2)cc1S(=O)(=O)N1CCOCC1	-5	nt	nt	6	nt	8	nt
CCCn1c2c(c(O)c(C(=O)Nc3nc(C)cs3)c1=O)CCCC2	nt	nt	16	nt	17	nt	nt
Cc1cccn2c(=O)c3cc(C(=O)NCCc4ccccc4)c(=N)n(CCCn4ccnc4)c3nc12	22*	-4	1	2	1	17	1
COc1ccc2[nH]c3nc(SCc4nnc(-c5ccccc5)o4)nnc3c2c1	19*	8	-1	0	-12	-3	2
O=C(CSc1nnc(NC(=O)C2CC2)s1)Nc1ccccc1	25*	6	16	8	-4	10	2
Cc1cccc(OCC(=O)NNC(=O)Nc2cccc(Cl)c2)c1C	18*	10	32	2	-6	4	7
COc1ccc(CN(C)C(=O)CSc2nnc(C3CC3)n2C2CC2)cc1	-12	nt	nt	nt	nt	14	nt
CN(C)c1ccc(NC(=O)COC(=O)c2ccc3c(c2)OCO3)cc1	-1	nt	nt	nt	nt	23	nt
O=C(CSc1nccn(-c2cccc(F)c2)c1=O)Nc1ccc(Cl)cc1F	21*	12	15	7	-23	25	0
C/C(=N\NC(=S)NC1CCCCC1)c1ccc(C#N)cc1	36*	-8	21	6	1	6	6
COc1cc(OC)cc(-c2nnc(NC(=O)c3ccc4c(c3)OCCO4)o2)c1	26*	6	-1	10	1	3	-8
O=S(=O)(c1ccc(Br)cc1)N1CCN(c2ccc3nnc(-c4ccccc4)n3n2)CC1	38*	2	-8	-16	-14	16	0
COC(=O)COc1coc(CN2CCN(c3cccc(Cl)c3)CC2)cc1=O	-12	5	9	11	-12	5	nt
O=C(Cc1cccs1)N=Nc1c(O)[nH]c2ccccc12	0	-1	nt	-9	-16	12	nt
O=C(/C=C/c1ccco1)Nc1ccc(C(=O)N2CCOCC2)cc1	-8	6	23	4	5	7	nt

Bioassay records (PubChem)
